Experimental data as given in PubChem BioAssay (NCI).
This is part of a sample that, as a whole, favours compounds with a hit. Of some 83,000 tested, about 20% had one in any assay.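 Compound tested at a single concentration for 48 hours in 96-well plates; a percent growth value below 10 was scored as active.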 Calls of active or inactive are those of the source.

Columns and labels:
Assay in all cases: NCI-60 one-dose screen, 48 h (100 = growth as untreated, 0 = no growth, -100 = all killed)
Details in all cases: 10 µM unless noted
[1] = tested on: NCI-H23 lung
[2] = tested on: NCI-H226 lung
[3] = tested on: NCI-H322M lung
[4] = tested on: HOP-62 NSCLC
[5] = tested on: NCI-H460 lung
[6] = tested on: HOP-92 NSCLC
[7] = tested on: NCI-H522 lung
[8] = tested on: A549/ATCC NSCLC
[9] = tested on: 786-0 renal
[10] = tested on: COLO 205 colon
[11] = tested on: DU-145 prostate
[12] = tested on: K-562 leukemia
[13] = tested on: MALME-3M melanoma
[14] = tested on: MDA-MB-231 breast
[15] = tested on: RXF 393 renal
[16] = tested on: SF-268 CNS
[17] = tested on: SF-295 CNS
[18] = tested on: SF-539 CNS
[19] = tested on: UACC-257 melanoma
[20] = tested on: M14 melanoma

Measured: growth

O=C(/C=C/c1ccc2ccccc2c1)Nc1ncc(Cc2ccccc2)s1
inactive: [1] 80.3% | [2] 46% | [3] 46.3% | [4] 56.7% | [5] 30.8% | [6] 78.2% | [7] 72.8% | [8] 21.6% | [9] 34.2% | [10] 55.8% | [11] 70.4% | [12] 70.6% | [13] 51% | [14] 28.5% | [15] 93.3% | [16] 73.8% | [17] 36.8% | [18] 78.2% | [19] 94.8% | [20] 59.8%

COc1ccc(C(=O)c2ccc(C)cc2)c(OC)c1OC
inactive: [1] 82.9% | [2] 90.1% | [3] 111% | [4] 78.5% | [5] 87.1% | [6] 85.6% | [7] 81.8% | [8] 78.3% | [9] 107% | [10] 70.8% | [11] 89.8% | [12] 40% | [13] 92.5% | [14] 75.9% | [15] 86.1% | [16] 85.9% | [17] 74.5% | [18] 77% | [19] 82.9% | [20] 61.3%

CC(=O)O[C@H]1CC[C@]2(C)[C@H]3C(=O)C=C4[C@@H]5C[C@](C)(C(=O)N6CCCNCC6)CC[C@]5(C)CC[C@@]4(C)[C@]3(C)CC[C@H]2C1(C)C
active: [4] -50.4% | [5] -83.8% | [8] -52.8% | [9] -71.9% | [10] -87.7% | [11] 4.85% | [12] -11.3% | [13] -71.7% | [14] -84.6% | [15] -89.4% | [18] -92.9% | [20] 6.84%
inactive: [1] 40.1% | [2] 76.6% | [3] 19.8% | [6] 31.1% | [7] 30% | [16] 69.6% | [17] 60.2% | [19] 75.7%

Cn1cc(-c2csc(-c3cn(CCCN4CCCCC4)c4ccccc34)n2)c2cccnc21
active: [4] -84% | [5] -58.7% | [8] -14.4% | [9] -87.1% | [10] -80% | [11] -52.5% | [12] -70% | [13] -78.6% | [14] -81.4% | [15] -78.6% | [16] -25.6% | [18] -88.6% | [19] -80.3% | [20] -80.9%
inactive: [1] 84% | [2] 52.7% | [3] 82.7% | [6] 57.8% | [7] 95.2% | [17] 32%

NC1=NN(c2ccccc2)C(=O)/C1=C/c1ccc(Cl)cc1
inactive: [1] 98% | [2] 99.2% | [3] 97.8% | [4] 95.3% | [5] 99.1% | [6] 91.6% | [7] 90.6% | [8] 98.5% | [9] 94.4% | [10] 95.7% | [11] 107% | [12] 102% | [13] 92.4% | [15] 107% | [16] 102% | [17] 113% | [18] 111% | [19] 97.3% | [20] 97.2%
active: [14] -99%

Cc1ccc(-c2nc([P+](c3ccccc3)(c3ccccc3)c3ccccc3)c(N3C[C@H]4C[C@H](C3)c3cccc(=O)n3C4)o2)cc1
inactive: [1] 82.3% | [2] 108% | [3] 94.3% | [4] 90.4% | [5] 105% | [6] 62.6% | [7] 74.3% | [8] 99.1% | [9] 97.1% | [10] 48.9% | [11] 98.3% | [12] 47.3% | [13] 74.5% | [14] 90.9% | [15] 79.8% | [16] 91.1% | [17] 96.1% | [18] 99.7% | [19] 37.5% | [20] 82.3%

Brc1ccc2c(c1)c(-c1nc(-c3c[nH]c4ncccc34)cs1)cn2CCCN1CCCCC1
active: [4] -66.7% | [5] -67.7% | [7] -3.42% | [8] -69.6% | [9] -74.8% | [10] -77.4% | [11] -44.4% | [12] -64.4% | [13] -45.9% | [14] -43.3% | [16] 7.71% | [18] -77.6% | [20] -81.4%
inactive: [1] 22.4% | [2] 71.2% | [3] 39.1% | [6] 31.7% | [15] 23.6% | [17] 27.3% | [19] 66.1%

CC(C)(C)c1[nH]nc2c1C(c1cc3ccccc3[nH]c1=O)Nc1cc(C(=O)OCc3ccccc3)ccc1N2 (stereo not given)
inactive: [1] 69% | [2] 74.8% | [3] 63% | [4] 65.1% | [5] 19.4% | [6] 87.7% | [7] 74.6% | [8] 41.6% | [9] 49.4% | [10] 84.3% | [11] 65% | [12] 17.1% | [13] 58.7% | [14] 63.3% | [15] 59.7% | [16] 58.9% | [17] 30.3% | [18] 66.1% | [19] 69.7% | [20] 55.6%
